In one assay the test system is CRL-7250. Put plainly: Cytotoxic Profiling of Annotated Libraries Using Quantitative High-Throughput Screening (AID 1296008). For max response: % is set by controls: 0 for no effect and ±100 for the full control effect. Note: nearly all actives have a fitted effect of over 60% in size. Note: potency is the fitted concentration of half-maximal effect. The conditions noted are these: Five cell lines viability, CellTiter-Glo ATP luminescence, 48-72 h; max response: stronger effect = lower value. In outline:
(§1)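 Compounds were pin-transferred onto cells and incubated 48 or 72 hr at 37 degree Celsius, 95% humidity. CellTiter-Glo was added, plates sat 10 min at room temperature, then ATP-coupled luminescence was imaged as the viability read-out.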

For a further assay, the system named is HEK293. The description is as above. The conditions noted are these: Five cell lines viability, CellTiter-Glo ATP luminescence, 48-72 h; max response: stronger effect = lower value. The method in brief: as §1
In assay [1] the test system is HaCat. The description is as above. To be noted: Five cell lines viability, CellTiter-Glo ATP luminescence, 48-72 h; max response: stronger effect = lower value. The method in brief:
as §1

A further assay relates to NIH3T3. Described as above. The conditions noted are these: Five cell lines viability, CellTiter-Glo ATP luminescence, 48-72 h; max response: stronger effect = lower value. In outline:
as §1

For the next assay, the system named is C33A. Put plainly: Primary qHTS to identify gynecologic anti-cancer compounds using libraries of approved drugs and bioactive compounds (AID 1345084). Note: nearly all actives have a fitted effect of over 55% in size. Note: potency is the fitted concentration of half-maximal effect. The conditions noted are these: Gynecologic cancer cell panel viability, ATPlite luminescence, 48 h; series mostly up to 57.5 µM. In outline:
(§2)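 Five-point cytotoxicity, 48 h drug exposure at 37 C, 5% CO2, on cells seeded 16 h beforehand. ATP content read by ATPlite luminescence.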

The test system of another assay is CAOV3. The assay is described as above. The conditions noted are these: Gynecologic cancer cell panel viability, ATPlite luminescence, 48 h; series mostly up to 57.5 µM. In outline:
as §2

Another assay has as its system Es-2. The assay is described as above. To be noted: Gynecologic cancer cell panel viability, ATPlite luminescence, 48 h; series mostly up to 57.5 µM. The method in brief: as §2
Another assay has as its system HeLa. Described as above. The conditions noted are these: Gynecologic cancer cell panel viability, ATPlite luminescence, 48 h; series mostly up to 57.5 µM. The method in brief:
as §2

A further assay deals with JEG-3. The description is as above. The conditions noted are these: Gynecologic cancer cell panel viability, ATPlite luminescence, 48 h; series mostly up to 57.5 µM. The method in brief: as §2
Another assay relates to OV90. The assay is described as above. The conditions noted are these: Gynecologic cancer cell panel viability, ATPlite luminescence, 48 h; series mostly up to 57.5 µM. The method in brief: as §2
For a further assay, the system named is Hek293T. The description is as above. The conditions noted are these: Gynecologic cancer cell panel viability, ATPlite luminescence, 48 h, control line for the selectivity index; series mostly up to 57.5 µM. The method in brief:
as §2

A further assay relates to PA-1. Described as above. The conditions noted are these: Gynecologic cancer cell panel viability, ATPlite luminescence, 48 h; series mostly up to 57.5 µM. In outline: as §2
The subject of another assay is CASKI. The description is as above. To be noted: Gynecologic cancer cell panel viability, ATPlite luminescence, 48 h; series mostly up to 57.5 µM. The method in brief: as §2
Assay [2] deals with HACAT. Put plainly: qHTS assay to identify novel small-molecules to repurpose for Merkel cell carcinoma treatment (AID 1296009). Note: nearly all actives have a fitted effect of over 60% in size. The conditions noted are these: MCC and control cell lines, CellTiter-Glo viability, 72 h; at 44.8 µM (top of the series) unless noted. The method in brief: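 Luminescence from CellTiter-Glo, read 10 min after addition at room temperature, reported viability following a 72 hr, 37 degree celsius treatment with NPC or MIPE compounds in titration; values normalized to plate controls.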

Inconclusive results are not listed. Values without a mark were called inactive. Calls of active or inactive are those of the source. Calls come from the whole dose curve; as a rule, active = well fitted curve in the direction sought with a large enough effect; inconclusive = small, poorly fitted or top-dose-only effect, or another doubt; inactive = no such curve, though single readings can be large; an effect the other way counts as inactive or inconclusive.

Consider `COc1ccc(C[C@H]2COC(=O)[C@@H]2Cc2ccc(O[C@@H]3O[C@H](CO)[C@@H](O)[C@H](O)[C@H]3O)c(OC)c2)cc1OC`, for which the Potency with CRL-7250 was 893 nM (active); in the assay with HEK293, 1780 nM (active). Besides, the values for the max response in the assay on HaCat [1] and in the assay with NIH3T3 were -11.8% and -30.4%, respectively. In addition, the Potency entry in the assay with C33A, with CAOV3, in the assay with Es-2, with HeLa, with JEG-3 and in the assay with OV90 was “inactive” throughout.
Turning to `Cc1cc(-c2nc(-c3ccc(OC(F)(F)F)cc3)no2)nn1Cc1ccnc(N2CCN(C3CC3)CC2)c1`, the Potency with CRL-7250 is 25.9 nM (active); with HEK293, 6.5 nM (active). The results for the max response in the assay on HaCat [1] and in the assay with NIH3T3 were 4.17% and -14.2%, respectively. Moreover, the Potency entry with CAOV3, with Es-2, in the assay with HeLa, in the assay on Hek293T, with JEG-3 and with PA-1 was “inactive” throughout.
Turning to `Cc1nc2ccc(CN(C)c3ccc(C(=O)NC(CCC(=O)O)C(=O)O)s3)cc2c(=O)[nH]1` (configuration not stated), the call with CRL-7250 was inactive. The Potency with HEK293 is 41.1 nM (active); with HaCat [1], 10.3 nM (active); with NIH3T3 it was 65.1 nM (active). Also, the Potency result in the assay on C33A, with CAOV3, in the assay on CASKI, in the assay with Hek293T and in the assay on OV90 was “inactive” each time.
Turning to `Cc1sc2c(c1C)C(c1ccc(Cl)cc1)=N[C@H](CC(=O)NCCCCNC(=O)COc1cccc3c1C(=O)N([C@H]1CCC(=O)NC1=O)C3=O)c1nnc(C)n1-2`, the Potency with CRL-7250 is 1840 nM (active); with HEK293, 2590 nM (active); in the assay with PA-1, 1580 nM (active). Moreover, the figures for the max response in the assay on HaCat [1] and in the assay on NIH3T3 were -67.4% and -0.715%, respectively. The Potency result in the assay on C33A, in the assay with CAOV3, in the assay on CASKI and in the assay with OV90 was “inactive” each time.
As for `Nc1nc(O)c(C2=C3C(=Nc4ccccc43)C(=O)NCC2)[nH]1`, the max response in the assay on CRL-7250 is -2.87%; with HEK293 it was -2.48%; in the assay on HaCat [1], -1.91%; with NIH3T3, 2.47%. In addition, the Potency result in the assay with CASKI, in the assay on Es-2, with HeLa, in the assay with Hek293T, in the assay with OV90 and in the assay on PA-1 was “inactive” in each case.
On to `CCNC(=O)Nc1ccc(-c2nc3c(c(N4CCOCC4C)n2)CCN(C2COC2)C3)cc1` (configuration not stated), for which the Potency was 206 nM (active) in the assay on CRL-7250; 1460 nM (active) in the assay with HEK293; 2310 nM (active) with NIH3T3; 2820 nM (active) in the assay with Hek293T; 2240 nM (active) in the assay on PA-1. In the assay on HaCat [1], the max response is -28.1%. For the same molecule, the Potency result in the assay with CASKI, in the assay on HeLa and in the assay with JEG-3 was “inactive” each time.
In the case of `C=CC(=O)Nc1ccc(CN2C(=O)N(c3cc(OC)cc(OC)c3)Cc3cnc(Nc4ccc(N5CCN(C)CC5)cc4)nc32)cc1`, the Potency is 411 nM (active) in the assay on CRL-7250; 11600 nM (active) in the assay on HEK293; 5170 nM (active) with HaCat [1]; 8200 nM (active) in the assay with NIH3T3; 14100 nM (active) in the assay on CASKI. The Potency entry with Es-2, in the assay with Hek293T, in the assay on OV90 and in the assay with PA-1 was “inactive” each time.
`CC1(C(=O)Nc2ccc(F)nc2)CCCN1c1nc(Nc2cc(C3CC3)[nH]n2)c2cccn2n1` (configuration not stated): the Potency was 8200 nM (active) in the assay on CRL-7250; 5170 nM (active) in the assay with HEK293; 2060 nM (active) in the assay with HaCat [1]; 4610 nM (active) with NIH3T3; 5010 nM (active) with Hek293T; 3550 nM (active) in the assay on OV90. Moreover, the Potency result with C33A and with Es-2 was “inactive” in each case.
In the case of `CN[C@@H]1[C@H](O[C@H]2[C@H](O[C@@H]3[C@@H](O)[C@H](O)[C@@H](N=C(N)N)[C@H](O)[C@H]3N=C(N)N)O[C@@H](C)[C@]2(O)CO)O[C@@H](CO)[C@H](O)[C@H]1O`, the max response in the assay on CRL-7250 is 1.43%; in the assay with HEK293, -16.2%; with HaCat [1], -0.834%; in the assay with NIH3T3 it was 3.49%. The Potency result with C33A, with CASKI, in the assay on Es-2, in the assay on HeLa, in the assay with Hek293T and with JEG-3 was “inactive” throughout. The Potency entry with OV90 and in the assay on PA-1 was “inactive” in each case.
For `CCOC(=O)c1cnc2ccc(-c3cncc(NS(=O)(=O)c4ccccc4)c3)cn12`, the Potency is 4110 nM (active) in the assay with CRL-7250; 1030 nM (active) in the assay with HEK293; 1460 nM (active) in the assay on HaCat [1]; 1160 nM (active) with NIH3T3; 2000 nM (active) in the assay with CASKI; 3160 nM (active) in the assay with Es-2. Moreover, the Potency with HeLa is 1580 nM (active); with Hek293T, 1780 nM (active); with JEG-3, 7080 nM (active); in the assay with OV90, 11200 nM (active); in the assay with PA-1, 1780 nM (active).
`COc1cc(N2CCC(N)CC2)ccc1Nc1ncc(Cl)c(-c2c[nH]c3ccccc23)n1`: the Potency is 6510 nM (active) in the assay with CRL-7250; 4610 nM (active) with HEK293; 5170 nM (active) in the assay with HaCat [1]; 2310 nM (active) in the assay with NIH3T3; 22400 nM (active) with CAOV3; 28200 nM (active) with CASKI. Moreover, the values for the Potency with HeLa and in the assay on PA-1 were 3980 nM (active) and 15800 nM (active), respectively. The Potency result in the assay with Es-2 and with JEG-3 was “inactive” each time.
Take `Cc1cc2c(F)c(Oc3ncnn4cc(OCC(C)OC(=O)C(C)N)c(C)c34)ccc2[nH]1` (configuration not stated): the max response with CRL-7250 was -5.94%. The Potency in the assay on HEK293 was 6510 nM (active). The molecule was called inactive with HaCat [1] and in the assay on HACAT [2]. Besides, the Potency result in the assay on C33A, with CAOV3, in the assay with CASKI, in the assay on Es-2, in the assay on OV90 and in the assay on PA-1 was “inactive” throughout.
In the case of `CCNC(=O)c1noc(-c2cc(Cl)c(O)cc2O)c1-c1ccc(OC)cc1`, the Potency in the assay on CRL-7250 is 461 nM (active); in the assay with HEK293, 206 nM (active); in the assay with HaCat [1], 259 nM (active); with NIH3T3, 920 nM (active); with C33A, 1120 nM (active); with Hek293T it was 355 nM (active). Besides, the Potency with PA-1 was 562 nM (active). The Potency entry in the assay on OV90 was “inactive”.
Take `O=S(=O)(Nc1cc(Cl)c(Oc2cnc3ccccc3c2)c(Cl)c1)c1ccc(Cl)cc1Cl`: the molecule was called inactive in the assay on CRL-7250, in the assay with HaCat [1] and with HACAT [2]. Besides, the max response with HEK293 was -18.7%. Moreover, the Potency result in the assay with C33A, in the assay on CAOV3, in the assay on CASKI, with Es-2, with HeLa and in the assay on Hek293T was “inactive” in each case. The Potency entry in the assay with JEG-3, in the assay with OV90 and in the assay with PA-1 was “inactive” throughout.
In the case of `COC1=CC(=O)C[C@@H](C)[C@@]12Oc1c(Cl)c(OC)cc(OC)c1C2=O`, the max response was -44.3% in the assay on CRL-7250, -102% in the assay on HEK293, -90.1% in the assay on HaCat [1] and -50.9% with NIH3T3. Besides, the Potency result with C33A, in the assay on CAOV3, in the assay with Es-2 and in the assay on OV90 was “inactive” each time.
As to `COc1ccc(N(C(=O)Nc2c(C)cccc2C)c2cc(Nc3ccc(N4CCN(C)CC4)cc3)ncn2)c(OC)c1`, the Potency in the assay with CRL-7250 is 2910 nM (active); with HEK293 it was 14600 nM (active); in the assay with HaCat [1], 7310 nM (active); in the assay on NIH3T3 it was 2060 nM (active). The Potency result in the assay on C33A, in the assay on CASKI, with Es-2, in the assay on HeLa and in the assay on JEG-3 was “inactive” throughout.
With `COc1c(C)cnc(Cn2cc(C#CCC(C)(C)O)c3c(Cl)nc(N)nc32)c1C`, the Potency in the assay with CRL-7250 was 259 nM (active); in the assay with HEK293, 51.7 nM (active); with HaCat [1], 73.1 nM (active); in the assay on NIH3T3 it was 206 nM (active); in the assay with Hek293T, 282 nM (active); in the assay with PA-1, 282 nM (active). The Potency result with HeLa was “inactive”.
